Legend:
Type in all cases: functional
[1] = target: Solute carrier family 2, facilitated glucose transporter member 1 (Homo sapiens) (UniProt P11166); assay: ST_JUDE_LEISH: Cytotoxicity at 2uM final concentration against transgenic Leishmania Mexicana promastigotes LmGLUT1 that are glucose transport deficient and complemented with the human glucose transporter GLUT1. Activity is measured by DNA content using SYBR green in vitro
[2] = target: Hexose transporter 1 (Plasmodium falciparum) (UniProt O97467); assay: ST_JUDE_LEISH: Cytotoxicity at 2uM final concentration against transgenic Leishmania Mexicana promastigotes LmPfHT that are glucose transport deficient and complemented with the Plasmodium falciparum hexose transporter. Activity is measured by DNA content using SYBR green in vitro
[3] = target: Glucose transporter (Leishmania mexicana) (UniProt O61059); assay: ST_JUDE_LEISH: Cytotoxicity at 2uM final concentration against transgenic Leishmania Mexicana promastigotes LmGT2 that are glucose transport deficient and complemented with the L. Mexicana glucose transporter 2. Activity is measured by DNA content using SYBR green in vitro

Sequence of Solute carrier family 2, facilitated glucose transporter member 1 (Homo sapiens) (P11166 whole entry): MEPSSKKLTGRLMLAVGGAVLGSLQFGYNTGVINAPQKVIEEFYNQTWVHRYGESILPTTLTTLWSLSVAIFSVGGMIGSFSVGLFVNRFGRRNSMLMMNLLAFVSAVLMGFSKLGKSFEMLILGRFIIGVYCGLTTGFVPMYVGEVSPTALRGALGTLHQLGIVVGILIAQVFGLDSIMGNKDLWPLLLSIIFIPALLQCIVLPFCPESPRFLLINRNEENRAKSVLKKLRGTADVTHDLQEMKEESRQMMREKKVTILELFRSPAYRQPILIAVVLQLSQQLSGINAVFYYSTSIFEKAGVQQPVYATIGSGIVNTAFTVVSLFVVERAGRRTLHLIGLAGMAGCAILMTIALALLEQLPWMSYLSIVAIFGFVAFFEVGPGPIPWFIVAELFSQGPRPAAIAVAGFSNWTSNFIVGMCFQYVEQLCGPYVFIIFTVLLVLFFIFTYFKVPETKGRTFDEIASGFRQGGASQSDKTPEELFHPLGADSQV

Structure (SMILES)	inhibition [1] [%]	inhibition [2] [%]	inhibition [3] [%]
CC1N=C(N)N=C(N)N1OCc1cccc2ccccc12 (stereo unspecified)	1.93	0.04	1.84
Cc1noc(C)c1-c1ccc2c(Nc3ccccc3C(C)(C)C)c(C(=O)NCc3ccc(C(F)(F)F)cc3)cnc2c1	3.44	5.41	3.69
CCN(CCCN1CCCCC1)c1cc(C)nc(Nc2ccc(C)c(Cl)c2)n1	3.02	2.33	1.16
CNC(=O)Cc1ccc(C(=O)Nc2cccc(-c3ccc(-c4nc5cccc(C)c5[nH]4)s3)c2)cc1	3.65	2.74	1.79
Cc1ccc(-c2cc(C(=O)Nc3ccc(S(=O)(=O)N4CC(C)OC(C)C4)cc3)[nH]n2)c(O)c1 (stereo unspecified)	3.32	2.68	3.48
O=[N+]([O-])c1cccc(/C=N/Nc2ccnc3ccc(C(F)(F)F)cc23)c1	4.51	2.45	0.3
O=C(Nc1ccc(Cl)cc1)Nc1cccc(-c2cc(CNCCc3ccccc3)oc2-c2ccncc2)c1	5.78	2.56	3.77
COc1cc(C(C)C)ccc1C1CCN(CCCCNC(=O)c2ccc(NC(=O)c3ccc(Cl)cc3)cc2)CC1	4.4	6.6	3.65
CC1SC(=S)NC1C(=O)O (stereo unspecified)	-1.93	0.57	0.24
COc1ccc2c(NN=Cc3ccc(F)cc3)ccnc2c1	1.29	2.43	1.85
CC(C)Cn1ncc2c3c(N)nc(N)nc3ccc21	4.46	5.97	4.36
Cc1cc(Nc2cccc(C(F)(F)F)c2)nc(Nc2cccc(C(F)(F)F)c2)n1	4.73	4.81	-0.49
COc1ccc2nccc([C@@H](O)CN3CCC(NC(=O)C(c4cc5ccccc5o4)N4CCN(c5ccccc5)CC4)CC3)c2c1 (stereo partly specified)	5.51	2.83	2.54
O=C(NCCCCN1CCC(c2ccc3c(c2OCCN2CCCC2=O)CCCC3)CC1)c1ccc(-c2ccc(C(F)(F)F)cc2)cc1	-1.16	0.75	-0.45
CN(C)CCNC(=O)[C@H](Cc1ccccc1)NC(=O)c1ccc(O)c(-c2ccc(Cl)c(Cl)c2)c1	-0.64	1.18	-2.32
CC1CN(c2ccc(NC(=O)c3cccs3)cc2)CCN1Cc1cccc(F)c1 (stereo unspecified)	-0.49	-0.85	3.41

Structure (SMILES)	inhibition [1] [%]	inhibition [2] [%]	inhibition [3] [%]
Cc1[nH]c2ccc(-c3ccc(N(C)C)cc3)cc2c(=O)c1Cl	2.49	3.7	2.73
Cc1ccnc2nc(C(=O)Nc3cc(C(F)(F)F)ccc3N3CCCCC3)nn12	1.48	2.09	1.77
Cc1[nH]c(C)c(-c2ccc(-c3cccc(OC(F)(F)F)c3)nc2)c(=O)c1Cl	-1.57	0.86	-0.63
CCCCCn1c(Sc2ccc(C#N)c([N+](=O)[O-])c2)nnc1-c1cccs1	2.86	6.4	2.32
CC(C)c1cn2c3c(cc(C(=O)N[C@@H](Cc4ccccc4)[C@H](O)CNC4CCCCC4)cc13)N(C)S(=O)(=O)CC2	-1.18	-0.34	-2.44
c1ccc(CN2CCC(NCc3ccc(-c4cncc5ccccc45)cc3)CC2)cc1	0.33	-2.18	3.84
COc1ccc(NC(=O)[C@H](CC(C)C)Nc2cc(C)nc(NCCc3cccs3)n2)cc1	-2.08	1.29	-1.58
CCOc1ccc(-c2nonc2NC(=O)c2ccccc2)cc1OCC	4.72	2.09	3.26
Cc1nc(C)c(-c2ccc(Oc3ccc(Cl)cc3Cl)cc2)c(O)c1Br	-1.34	-0.13	0.66
COc1ccccc1C1CCN(C2CCC(NC(=O)/C=C/c3cccc(Cl)c3F)CC2)CC1 (stereo unspecified)	10.5	1.32	3.14
CCN(CC)CCN(Cc1ccc(-c2ccc(C(F)(F)F)cc2)cc1)C(=O)Cn1c(CCc2cccc(F)c2F)nc(=O)c2cc(F)ccc21	4.48	2.96	4.5
Fc1ccc(Nc2nnc(CNC3CCN(Cc4ccc(Cl)c(Cl)c4)CC3)[nH]2)cc1	2.85	0.21	-0.83
COc1ccc2nccc([C@@H](O)CN3CCC(NC(=O)C(c4cc5ccccc5o4)N4CCN(Cc5ccccc5)CC4)CC3)c2c1 (stereo partly specified)	3.8	1.35	0.77
NCCNc1ccc([N+](=O)[O-])cc1C(=O)Nc1cccc(C(F)(F)F)c1	3.02	3.19	3.98
CCOC(=O)c1c(CCc2ccc(C(F)(F)F)cc2)nc2c(c1-c1ccc(C(=O)N[C@@H](C)c3ccncc3)cc1)C(=O)N1CCC[C@@H]21	2.81	1.31	0.48
CC(C)(C(=O)Nc1ccc(N2CCC3(CCCN(CC4CC4)C3)CC2)c(Cl)c1)c1cccc(C(F)(F)F)c1	0.2	-0.12	1.72
